SUMO Mot1 rescue = yeast Mot1-301 growth rescue at high temperature, primary screen, SUMOylation pathway inhibitor project, S. cerevisiae, ATP luminescence, 38.5C; AID 2716, 2010; growth rescue, % at 18.8 µM; 1% of 320,000 active; S. cerevisiae Mot1-301 growth rescue; percent above DMSO median, 100 means doubled;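 active = every valid replicate shows activation above 250% relative to neutral control wells; inactive = the rest, any valid replicate at or below 250%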;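 note: OY570 slx delta 5 strain wells were the positive control but not used for scaling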
TIM10 inh = growth inhibitors of isogenic TIM10 control yeast, primary screen, counter-screen for tim10-1 yeast inhibitor project, luminescence, uHTS. 1.4% of 330,000 active. AID 463195, 2010. S. cerevisiae TIM10 strain growth, BacTiter-Glo luminescence, 24 h. inhibition, % at 10 µM;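 active = inhibition of 40% or more at the single tested concentration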;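 note: wild-type TIM10 isogenic control strain grown at permissive 25 °C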
tim23-1 inh = growth inhibitors of tim23-1 mutant yeast, primary screen, luminescence, uHTS; S. cerevisiae tim23-1 growth, BacTiter-Glo luminescence, 24 h; inhibition, % at 20 µM; 1.3% of 330,000 active;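 active = growth inhibition of the mutant yeast at or above 50%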;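 note: temperature-sensitive mutant grown at 25 °C; plate controls were DMSO-treated mutant yeast for no effect and medium wells lacking yeast for full effect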
PfHsp90 yeast 2 = growth inhibition of PfHsp90-expressing yeast, primary screen, antimalarial PfHsp90 inhibitor project, S. cerevisiae, BacTiter-Glo luminescence, single point, set 2. BacTiter-Glo ATP, 48 h; yeast lacking PDR1 and PDR3 efflux regulators. inhibition, % at 9.4 µM. 0.32% of 310,000 active;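 active = every replicate shows inhibition above about 80%, whatever the replicate mean, limit read from the data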;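 note: 0% = DMSO neutral controls and 100% = 20 µM radicicol positive controls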
tim10-1 inh = growth inhibitors of tim10-1 mutant yeast, primary screen, luminescence, uHTS; S. cerevisiae tim10-1 ts strain growth, BacTiter-Glo, 24 h; inhibition, % at 20 µM; 2.2% of 330,000 active; AID 463190, 2010;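 active = inhibition of at least 40%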;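 note: mutant grown at 25 °C; 0% = DMSO wells with yeast and 100% = wells holding no yeast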
Starred values were filed as active, the others as inactive. In the library only some 4.4% were active in any assay of this set; here they are far more common.

For CC1(C)OC(C)(C)/C(=C\c2ccc(OCC(N)=O)cc2)C1=O the results were SUMO Mot1 rescue -3, TIM10 inh 14, tim23-1 inh 26, PfHsp90 yeast 2 -19 and tim10-1 inh 25.
For c1cc2c(cc1CNc1ccc(N3CCOCC3)cc1)OCO2 the results were SUMO Mot1 rescue 4, TIM10 inh -9, tim23-1 inh 5, PfHsp90 yeast 2 7 and tim10-1 inh -10.
CCOc1ccc(NC(=O)CSc2nnc(C(C)C)n2CC)cc1 was read as SUMO Mot1 rescue -8, TIM10 inh 4, tim23-1 inh 11, PfHsp90 yeast 2 -22 and tim10-1 inh 10.
Screening Clc1ccc2nc(SCc3nnc(-c4ccccc4)o3)[nH]c2c1 returned SUMO Mot1 rescue 650*, TIM10 inh 17, tim23-1 inh 10, PfHsp90 yeast 2 -24 and tim10-1 inh 25.
`COc1ccc(C(=O)Nc2cccc3nc(C)ccc23)cc1OC` gave SUMO Mot1 rescue 549*, TIM10 inh -4, tim23-1 inh 1, PfHsp90 yeast 2 2 and tim10-1 inh 0.
O=S(=O)(Nc1cccc(-n2cnnn2)c1)c1cc(Br)ccc1Br was read as SUMO Mot1 rescue -14, TIM10 inh 17, tim23-1 inh 11, PfHsp90 yeast 2 6 and tim10-1 inh 22.
For COc1ccc(N2CCN(C(=O)[C@@H]3CCCN3C3=NS(=O)(=O)c4ccccc43)CC2)cc1 the results were SUMO Mot1 rescue 34, TIM10 inh 4, tim23-1 inh 9, PfHsp90 yeast 2 -5 and tim10-1 inh 10.
For O=C(Nc1cc(Cl)ccc1-n1cncn1)c1ccc([N+](=O)[O-])s1 the results were SUMO Mot1 rescue 3, TIM10 inh 25, tim23-1 inh 47, PfHsp90 yeast 2 114* and tim10-1 inh 34.
`Cc1ccc(NCc2nnc(SCC(N)=O)o2)c(C)c1` gave SUMO Mot1 rescue 32, TIM10 inh 8, tim23-1 inh 13 and tim10-1 inh 1.
CN1CCN(CC(=O)N2CCn3c4c(c5cc(C6CCCCC6)ccc53)CCCC42)CC1 (centres undefined) was read as SUMO Mot1 rescue 500*, TIM10 inh 25, tim23-1 inh -119, PfHsp90 yeast 2 16 and tim10-1 inh 20.
Screening Cn1cnnc1SCc1cccc(Br)c1 returned SUMO Mot1 rescue 264*, TIM10 inh -2, tim23-1 inh 8, PfHsp90 yeast 2 6 and tim10-1 inh 14.
Screening COc1ccc(C/C(C)=N/NC(=S)Nc2ccccc2F)cc1 returned SUMO Mot1 rescue 0, TIM10 inh 22, tim23-1 inh 13, PfHsp90 yeast 2 5 and tim10-1 inh 30.
Screening Fc1ccc(CCNC(=S)Nc2ccc(F)cc2)cc1 returned SUMO Mot1 rescue 47, TIM10 inh 17, tim23-1 inh 10, PfHsp90 yeast 2 26 and tim10-1 inh 21.
O=C(/C=C/c1ccccc1)c1cc(Br)ccc(=O)c1O was read as SUMO Mot1 rescue -21, TIM10 inh -8, tim23-1 inh 0, PfHsp90 yeast 2 82* and tim10-1 inh -1.
O=C(Nc1ccc(N2CCOCC2)c(Cl)c1)c1cc(F)c(F)cc1Cl was read as SUMO Mot1 rescue 112, TIM10 inh 16, tim23-1 inh 5, PfHsp90 yeast 2 21 and tim10-1 inh 23.
Screening COCC(=O)N/N=C\c1cccc(OC)c1OC/C=C/c1ccccc1 returned SUMO Mot1 rescue 22, TIM10 inh 13, tim23-1 inh 37, PfHsp90 yeast 2 -34 and tim10-1 inh 23.
COc1cc(/C=C/C(=O)OCC(=O)NCc2ccc(F)cc2)ccc1O was read as SUMO Mot1 rescue 16, TIM10 inh 1, tim23-1 inh -3, PfHsp90 yeast 2 0 and tim10-1 inh -4.
For CN1CCCC(OC(=O)c2cc(Br)ccc2Cl)C1 (centres undefined) the results were SUMO Mot1 rescue 260*, TIM10 inh -5, tim23-1 inh -3, PfHsp90 yeast 2 15 and tim10-1 inh 0.
`CC(=O)C1=C(C)Nc2ncnn2C1c1cccc(O)c1` (centres undefined) gave SUMO Mot1 rescue 336*, TIM10 inh -10, tim23-1 inh 6, PfHsp90 yeast 2 -14 and tim10-1 inh 12.
O=C(Nc1cccc(C(F)(F)F)c1)Oc1ccc(Cl)c2cccnc12 was read as SUMO Mot1 rescue 270 and PfHsp90 yeast 2 124*.
For COc1ccccc1C(=O)OCC(=O)Nc1cc(S(=O)(=O)N2CCOCC2)ccc1N1CCCC1 the results were SUMO Mot1 rescue 407*, TIM10 inh 7, tim23-1 inh 14, PfHsp90 yeast 2 2 and tim10-1 inh 3.
Screening CCN(CC)P(=O)(c1ccccc1)c1c(C)nc2ccccn12 (centres undefined) returned SUMO Mot1 rescue 276*, TIM10 inh 3, tim23-1 inh 3, PfHsp90 yeast 2 -20 and tim10-1 inh 1.
`COc1cc(OC)c(C(=O)Nc2ccc(S(=O)(=O)N3CCCCC3)cc2)cc1OC` gave SUMO Mot1 rescue 8, TIM10 inh 27, tim23-1 inh 31, PfHsp90 yeast 2 -23 and tim10-1 inh 25.
For C#CCOCCOCCOCCNc1nc(N2CCN(C(=O)CCCCCCCCCCNC(=O)[C@H](CCCCN)n3cc(C[C@@H](C)CC)nn3)CC2)nc(N2CCN(C(=O)CCCCCCCCCCNC(=O)[C@H](CCCN=C(N)N)n3cc(C[C@@H](C)CC)nn3)CC2)n1 the results were SUMO Mot1 rescue -14, TIM10 inh -6, tim23-1 inh 47, PfHsp90 yeast 2 -9 and tim10-1 inh 29.
Screening CC[C@@]1(C(=O)OC)N[C@H](CN(C)C(=O)COC)[C@@H]2C(=O)N(C)C(=O)[C@@H]21 returned TIM10 inh 4, tim23-1 inh 10, PfHsp90 yeast 2 -22 and tim10-1 inh 0.
`Cc1ccc(/C=C/C(=O)c2ccccc(=O)c2O)cc1C` gave SUMO Mot1 rescue -23 and PfHsp90 yeast 2 97*.
`Cc1noc(C)c1COc1ccc(C(=O)Nc2ncccc2O)cc1` gave SUMO Mot1 rescue -8, TIM10 inh 0, tim23-1 inh 7, PfHsp90 yeast 2 -3 and tim10-1 inh 6.
`COc1cc(N=c2c([N+](=O)[O-])nn(-c3ccc4c(c3)OCCO4)n2O)cc(OC)c1` gave SUMO Mot1 rescue 274*, TIM10 inh 6, tim23-1 inh 8, PfHsp90 yeast 2 8 and tim10-1 inh 6.
O=C(O)c1ccccc1NC(c1ccccc1)c1ccc2cccnc2c1O (centres undefined) was read as PfHsp90 yeast 2 121*.
Screening CSc1ccccc1NC(=O)COC(=O)c1cnc(C)cn1 returned SUMO Mot1 rescue -8, TIM10 inh 9, tim23-1 inh -1 and tim10-1 inh -9.
Screening COC(=O)c1cc(-c2ccc(Cl)cc2)n[nH]1 returned SUMO Mot1 rescue -6, TIM10 inh 8, tim23-1 inh 8, PfHsp90 yeast 2 3 and tim10-1 inh 26.

Screens deposited in PubChem BioAssay by several laboratories.
